Data as given in PubChem BioAssay (NCI).
This is part of a sample that, as a whole, favours compounds with a hit. Of some 79,000 tested, about 15% had one in any assay. A number with no mark means an inactive call. The source made the active and inactive calls. Cut-off read from the data, not from the text of the source: active = growth inhibition above about 70%; inactive = the rest.

Tests used:
[1] = NCI Yeast Anticancer Drug Screen. Data for the rad50 strain (AID 155);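 note: 0% = growth of vehicle-only cultures of the same strain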; settings: S. cerevisiae rad50 strain growth inhibition, stronger effect = higher value
Procedure, shortened: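 Inhibition values express reduced yeast growth in compound-treated cultures relative to vehicle-treated controls.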

[2] = NCI Yeast Anticancer Drug Screen. Data for the mec2-1 strain (AID 157); settings: S. cerevisiae mec2-1 strain, stronger effect = higher value
Procedure, shortened: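 Strain: mec2-1 (DNA repair/cell cycle alteration). Compound exposure, then growth measured; inhibition expressed relative to vehicle.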

[3] = NCI Yeast Anticancer Drug Screen. Data for the sgs1 mgt1 strain (AID 161);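 note: 0% = growth of cultures given vehicle only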; settings: S. cerevisiae sgs1 mgt1 strain, stronger effect = higher value
Procedure, shortened: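 Read-out: growth inhibition vs vehicle controls. Cells: mutant yeast strain deficient in DNA damage repair.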

[4] = NCI Yeast Anticancer Drug Screen. Data for the cln2 rad14 strain (AID 165);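 note: 0% = growth equal to vehicle treated cultures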; settings: S. cerevisiae cln2 rad14 strain, stronger effect = higher value
Procedure, shortened: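 Compounds are applied to the cln2 rad14 yeast strain, and growth is then compared with that of vehicle-treated cultures to give inhibition.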

[5] = NCI Yeast Anticancer Drug Screen. Data for the bub3 strain (AID 167); settings: S. cerevisiae bub3 mutant strain, stronger effect = higher value
Procedure, shortened: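 Steps: expose the mutant yeast strain to compound; grow alongside vehicle-treated cultures; measure growth; express inhibition against the vehicle cultures.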

[6] = NCI Yeast Anticancer Drug Screen. Data for the mlh1 rad18 strain (AID 175); settings: S. cerevisiae mlh1 rad18 strain growth inhibition, stronger effect = higher value
Procedure, shortened: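 Read-out is yeast growth inhibition, calculated against vehicle-only controls. The compound was applied to a strain engineered with DNA damage repair alterations.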

[7] = at 5.0 µM (retest, dose inferred, filed as 0.5)
[8] = at 50.0 µM (retest, dose inferred, filed as 5.0)

| SMILES | growth inhibition [1, 7] | growth inhibition [1, 8] | growth inhibition ([1]; at 50.0 µM) | growth inhibition [2, 7] | growth inhibition [2, 8] | growth inhibition ([2]; at 50.0 µM) | growth inhibition [3, 7] | growth inhibition [3, 8] | growth inhibition ([3]; at 50.0 µM) | growth inhibition [4, 7] | growth inhibition [4, 8] | growth inhibition ([4]; at 50.0 µM) | growth inhibition [5, 7] | growth inhibition [5, 8] | growth inhibition ([5]; at 50.0 µM) | growth inhibition [6, 7] | growth inhibition [6, 8] | growth inhibition ([6]; at 50.0 µM) |
| --- | --- | --- | --- | --- | --- | --- | --- | --- | --- | --- | --- | --- | --- | --- | --- | --- | --- | --- |
| Cc1cc(=O)[nH]c(NN2C(Cl)C(=O)C2c2ccc(O)cc2)n1 (centres undefined) | -14% | 81% (active) | 82.2% (active) | -9% | 82% (active) | 67.2% | -5% | 68% | 79.5% (active) | 14% | 63% | 53.6% | 7% | 94% (active) | 78.3% (active) | 7% | 92% (active) | 71.3% (active) |
| Clc1sc2ccccc2c1Cl | 2% | -18% | 22.2% | -5% | -3% | -11.9% | 2% | 1% | 25.2% | 4% | -4% | 36.6% | -79% | 0% | -7.55% | -1% | -2% | 14.6% |
| CCCCCCCCCCCCSC(=NCC)NCC | 89% (active) | 99% (active) | 99.6% (active) | 79% (active) | 100% (active) | 99.8% (active) | 98% (active) | 100% (active) | 48.8% | 59% | 99% (active) | 99.1% (active) | 96% (active) | 100% (active) | 99.6% (active) | 89% (active) | 99% (active) | 99.5% (active) |
| CCOC(=O)C1=C(Nc2ccc(Cl)c(Cl)c2)OC/C1=N\NS(=O)(=O)c1ccc(C)cc1 | 24% | 24% | 17.6% | 15% | 15% | 51.9% | 22% | 22% | 80.3% (active) | 5% | 5% | 51.6% | 15% | 15% | 63% | 27% | 27% | 64.2% |
| CC1=CCCc2c1cc1ccc3cccc4ccc2c1c34 | 8% | -6% | 49.5% | -7% | -8% | 79.7% (active) | -4% | 16% | 94.2% (active) | -2% | -8% | 28.1% | -5% | -10% | 91.2% (active) | -11% | -6% | 89.8% (active) |
| CN1C(=O)OC(C)(c2ccccc2)C1=O (centres undefined) | -3% | 4% | -14.7% | -2% | -3% | -1.1% | -2% | 0% | -13.6% | 2% | -1% | 78% (active) | 2% | -7% | -11.8% | 0% | 8% | -2.55% |
| CC(c1ccc2ccccc2c1)c1c(F)cccc1C(=O)O (centres undefined) | 2% | 50% | 98.7% (active) | 0% | 54% | 98.3% (active) | 0% | 12% | 97.2% (active) | -4% | 64% | 98.6% (active) | -9% | 41% | 97.6% (active) | -16% | 61% | 98.5% (active) |
| CC(=O)c1c2c(cc3c1CC1(Cc4ccccc4C1=O)C3)CCC2 (centres undefined) | -4% | 79% (active) | 36.7% | -27% | 88% (active) | 42.8% | -36% | 87% (active) | 60% | 27% | 29% | 46.4% | -4% | 89% (active) | 63.8% | -11% | 73% (active) | 61.5% |
| O=C1OC(c2ccc(O)cc2)Sc2ccccc21 (centres undefined) | 6% | 66% | 81.1% (active) | 38% | 83% (active) | 74.2% (active) | -43% | 40% | 49.8% | 3% | 24% | -22.5% | -1% | 29% | 3.9% | 8% | 56% | 40% |
| COc1ccc2c(Cc3ccccc3)c3[n+](cc2c1OC)CCc1cc2c(cc1-3)OCO2 | 2% | 98% (active) | 98.8% (active) | 8% | 97% (active) | 99.2% (active) | 4% | 99% (active) | 99% (active) | -1% | 98% (active) | 98.2% (active) | 12% | 98% (active) | 98.8% (active) | -4% | 97% (active) | 98.9% (active) |
| O=C(NCCc1c(-c2ccccc2)[nH]c2ccccc12)C(F)(F)C(F)(F)F | 21% | 21% | 86.5% (active) | 1% | 1% | 91% (active) | 33% | 33% | 84.8% (active) | 4% | 4% | 81.6% (active) | 5% | 5% | 79% (active) | 23% | 23% | 30.1% |
| OC(COc1ccc(Cl)cc1)CN1CCN(c2cccc(Cl)c2)CC1 (centres undefined) | 20% | 99% (active) | 95.8% (active) | 37% | 100% (active) | 93.9% (active) | 80% (active) | 100% (active) | 98.5% (active) | 20% | 99% (active) | 85.8% (active) | 25% | 98% (active) | 95.5% (active) | 62% | 99% (active) | 96.3% (active) |
| O=[N+]([O-])c1ccc(Cl)cc1C(Nc1nncs1)Nc1nncs1 | 8% | 81% (active) | 74.7% (active) | 7% | 76% (active) | 40.6% | 17% | 84% (active) | 86% (active) | 2% | 55% | 41.2% | -1% | 58% | 57.4% | 0% | 88% (active) | 80% (active) |
| COC(=O)C(C#N)C(c1ccccc1)c1c[nH]c2ccccc12 (centres undefined) | -3% | 75% (active) | 77.2% (active) | -4% | 59% | 16.3% | -5% | 63% | 55.7% | -52% | 82% (active) | 24.1% | -7% | 71% (active) | -4.8% | -14% | 89% (active) | 71% (active) |
| O=C1c2ccccc2-c2ccc(N3C(=O)C4CCCCC4C3=O)cc21 (centres undefined) | -5% | 95% (active) | -31.3% | -4% | 96% (active) | 5.4% | -4% | 96% (active) | -9.15% | -8% | 95% (active) | -36.8% | 41% | 95% (active) | 74.9% (active) | -4% | 94% (active) | -26.2% |
| O=C1c2cc(Br)cc(Br)c2NCCC1(Br)Br | 99% (active) | 98% (active) | 97.7% (active) | 98% (active) | 100% (active) | 99.1% (active) | 100% (active) | 99% (active) | 97.8% (active) | 99% (active) | 98% (active) | 98% (active) | 99% (active) | 98% (active) | 97.5% (active) | 100% (active) | 98% (active) | 98.5% (active) |
| CCCCCCCCN(CCCCCCCC)CC(O)c1cc(-c2ccc(OC)cc2)nc2cc(Cl)ccc12 (centres undefined) | -2% | 81% (active) | 42.5% | 8% | 86% (active) | 92.5% (active) | 17% | 85% (active) | 48.6% | 8% | 76% (active) | 84% (active) | 12% | 85% (active) | 75.7% (active) | 7% | 84% (active) | 89% (active) |
| C=CCCCCn1c2ccccc2c2c(C)c3c[n+](C)ccc3c(C)c21 | 99% (active) | 99% (active) | 89.7% (active) | 99% (active) | 99% (active) | 91.8% (active) | 97% (active) | 97% (active) | 90.3% (active) | 100% (active) | 100% (active) | 90.7% (active) | 98% (active) | 98% (active) | 91.4% (active) | 98% (active) | 98% (active) | 88.8% (active) |
